According to PubChem BioAssay (NCATS):
Several values for one entry are separate records, joined by “and”; a condition that tells them apart may be missing. Identical values can stand only once. Results filed as inconclusive are left out. Activity calls are given as the source filed them. Unless noted, calls follow the shape of the full dose curve.

What was measured:
[1] = biological target: Cytochrome P450 3A4 (Homo sapiens) (UniProt P08684); assay: qHTS Assay for Inhibitors and Substrates of Cytochrome P450 3A4 (AID 884; active = well fitted curve in the direction sought with a large enough effect; an effect the other way counts as inactive or inconclusive; also: potency is read from the fitted curve at half-maximal effect; nearly all actives have a fitted effect of over 50% in size)
Chain of Cytochrome P450 3A4 (Homo sapiens) (P08684 whole entry, looked up): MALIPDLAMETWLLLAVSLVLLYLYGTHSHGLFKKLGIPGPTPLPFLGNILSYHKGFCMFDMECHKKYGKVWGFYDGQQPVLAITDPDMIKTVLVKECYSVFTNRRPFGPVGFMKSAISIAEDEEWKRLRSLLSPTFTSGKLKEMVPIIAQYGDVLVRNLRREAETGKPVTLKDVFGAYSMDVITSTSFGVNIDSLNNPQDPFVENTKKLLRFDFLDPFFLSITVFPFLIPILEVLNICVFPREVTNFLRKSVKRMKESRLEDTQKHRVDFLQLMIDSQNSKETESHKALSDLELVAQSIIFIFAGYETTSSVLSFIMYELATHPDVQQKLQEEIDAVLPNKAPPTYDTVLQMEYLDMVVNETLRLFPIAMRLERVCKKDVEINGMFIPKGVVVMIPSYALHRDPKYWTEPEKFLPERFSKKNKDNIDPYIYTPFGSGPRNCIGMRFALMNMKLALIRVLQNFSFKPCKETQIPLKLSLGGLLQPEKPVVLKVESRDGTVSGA
In short: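 Luminescent readout of luciferin produced by CYP3A4 (20 nM) dealkylation of Luciferin-PPXE, 25 uM (its KM). NADPH-driven reaction ran 60 min at RT after 10 min compound preincubation; data scaled to 57 uM ketoconazole as 100% inhibition.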

[2] = biological target: Cytochrome P450 3A4 (Homo sapiens) (UniProt P08684); assay: qHTS Assay for Activators of Cytochrome P450 3A4 (AID 885; active = well fitted curve in the direction sought with a large enough effect; an effect the other way counts as inactive or inconclusive; also: nearly all actives have a fitted effect of over 65% in size)
In short: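 Luminescent readout of luciferin formed from 25 uM Luciferin-PPXE (KM level) by 20 nM CYP3A4 in 200 mM KPO4, with 60 min NADPH-driven reaction at room temperature after 10 min compound exposure. Ketoconazole (57 uM) defined 100% inhibition.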

[3] = MultiTox-Fluor Cytotoxicity Assay - LYMP1-002 - Dead Cells (AID 960; active = well fitted curve in the direction sought with a large enough effect; an effect the other way counts as inactive or inconclusive; also: potency is read from the fitted curve at half-maximal effect; nearly all actives have a fitted effect of over 60% in size)
In short: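 Concentration-dependent increases in membrane-leaked protease activity are quantified in LYMP1-002 cells after 16 hr treatment; values are normalized against DMSO and tetraoctylammonium bromide (15 uM) controls and AC50 derived by Hill modeling.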

[4] = biological target: Glucocorticoid receptor (Homo sapiens) (UniProt P04150); assay: qHTS assay for small molecule agonists of glucocorticoid receptor signaling (AID 588532; active = well fitted curve in the direction sought with a large enough effect in the signal ratio, with a control signal flat; the % refers to the signal ratio;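 also: 100% = dexamethasone at 0.1 µM and 0% = DMSO only wells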); details: HeLa MMTV-bla, beta-lactamase ratio, agonist, 18 h; stronger effect = higher value; percent of dexamethasone control, DMSO zero
Chain of Glucocorticoid receptor (Homo sapiens) (P04150 whole entry, looked up): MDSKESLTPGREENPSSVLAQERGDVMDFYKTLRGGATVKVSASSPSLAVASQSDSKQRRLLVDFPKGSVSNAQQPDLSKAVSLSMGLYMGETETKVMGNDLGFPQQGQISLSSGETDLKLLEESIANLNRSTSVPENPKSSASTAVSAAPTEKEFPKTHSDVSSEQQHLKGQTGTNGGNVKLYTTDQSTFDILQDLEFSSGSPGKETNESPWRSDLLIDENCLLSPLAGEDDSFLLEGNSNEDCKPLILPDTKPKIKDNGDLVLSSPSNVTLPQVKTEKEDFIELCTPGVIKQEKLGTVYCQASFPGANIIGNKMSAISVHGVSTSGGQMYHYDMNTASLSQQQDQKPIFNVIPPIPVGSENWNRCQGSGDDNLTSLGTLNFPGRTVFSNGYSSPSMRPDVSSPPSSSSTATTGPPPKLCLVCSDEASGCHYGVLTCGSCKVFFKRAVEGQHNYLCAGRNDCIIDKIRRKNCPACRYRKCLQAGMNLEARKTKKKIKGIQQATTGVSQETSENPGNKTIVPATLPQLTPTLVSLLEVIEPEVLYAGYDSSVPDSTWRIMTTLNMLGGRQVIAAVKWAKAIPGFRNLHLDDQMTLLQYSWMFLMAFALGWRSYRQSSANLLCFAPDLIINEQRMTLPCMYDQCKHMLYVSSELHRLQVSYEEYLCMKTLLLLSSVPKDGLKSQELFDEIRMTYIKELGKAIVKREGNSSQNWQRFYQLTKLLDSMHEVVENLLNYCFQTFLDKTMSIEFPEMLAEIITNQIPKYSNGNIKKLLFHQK
In short: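 MMTV-bla HeLa beta-lactamase reporter cells in 1% charcoal/dextran FBS medium, compounds up to 92 uM for 18 h at 37 C, CCF4 readout; normalized to 0.1 uM dexamethasone (100%), EC50 and efficacy from Hill fits.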

[5] = biological target: Peroxisome proliferator-activated receptor delta (Homo sapiens) (UniProt Q03181); assay: qHTS assay for small molecule agonists of peroxisome proliferator-activated receptor delta signaling (AID 588534);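 also: 0% = DMSO basal wells and 100% = positive control agonist at 10 µM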
Chain of Peroxisome proliferator-activated receptor delta (Homo sapiens) (Q03181 whole entry, looked up): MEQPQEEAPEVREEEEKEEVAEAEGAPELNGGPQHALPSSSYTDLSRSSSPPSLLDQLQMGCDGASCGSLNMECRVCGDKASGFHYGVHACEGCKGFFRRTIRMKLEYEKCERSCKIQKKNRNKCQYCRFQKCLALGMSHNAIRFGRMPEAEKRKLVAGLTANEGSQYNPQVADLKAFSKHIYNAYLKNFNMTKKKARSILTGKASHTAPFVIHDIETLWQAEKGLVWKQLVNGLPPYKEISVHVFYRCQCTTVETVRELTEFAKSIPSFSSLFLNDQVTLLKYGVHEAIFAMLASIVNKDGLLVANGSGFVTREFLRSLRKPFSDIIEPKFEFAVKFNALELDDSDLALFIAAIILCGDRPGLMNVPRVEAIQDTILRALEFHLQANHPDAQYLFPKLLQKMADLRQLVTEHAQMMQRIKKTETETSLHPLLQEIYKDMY
In short: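 EC50 and efficacy values derive from Hill fits of a concentration series in a beta-lactamase reporter cell assay. Exposure is 18 hrs at 37 C, with CCF4 fluorescence as the readout.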

[6] = biological target: Peroxisome proliferator-activated receptor gamma (Homo sapiens) (UniProt P37231); assay: qHTS assay for small molecule antagonists of peroxisome proliferator-activated receptor gamma signaling (AID 588537; active = well fitted inhibition curve with a large enough effect in the signal ratio, with a control signal flat, not every such curve was filed as active; the % refers to the signal ratio; also: potency is read from the fitted curve at half-maximal effect)
Chain of Peroxisome proliferator-activated receptor gamma (Homo sapiens) (P37231 whole entry, looked up): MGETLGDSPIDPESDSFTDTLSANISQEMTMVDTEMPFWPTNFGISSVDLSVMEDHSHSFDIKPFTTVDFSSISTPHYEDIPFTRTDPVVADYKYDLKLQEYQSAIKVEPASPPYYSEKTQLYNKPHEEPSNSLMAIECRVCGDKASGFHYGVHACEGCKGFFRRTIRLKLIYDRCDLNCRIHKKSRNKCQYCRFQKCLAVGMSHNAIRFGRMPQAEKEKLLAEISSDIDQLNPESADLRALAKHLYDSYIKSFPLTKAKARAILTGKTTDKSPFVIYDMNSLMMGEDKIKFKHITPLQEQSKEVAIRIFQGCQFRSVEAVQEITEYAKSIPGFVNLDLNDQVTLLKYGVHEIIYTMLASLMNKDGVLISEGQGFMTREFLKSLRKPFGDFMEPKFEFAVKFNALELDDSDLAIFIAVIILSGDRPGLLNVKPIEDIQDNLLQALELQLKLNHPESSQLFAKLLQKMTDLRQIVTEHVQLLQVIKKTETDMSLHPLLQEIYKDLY
In short: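 Read-out: CCF4 fluorescence (ex 405, em 460/530 nm) after 2 h at RT. Cells were HEK293 carrying a UAS-bla reporter and treated 16 h at 37 C with compound plus rosiglitazone (50 nM final). Normalized to rosiglitazone and DMSO.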

[7] = biological target: Vitamin D3 receptor (Homo sapiens) (UniProt P11473); assay: qHTS assay for small molecule agonists of vitamin D receptor signaling (AID 588543);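 also: 0% = DMSO basal and 100% = reference agonist control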
Chain of Vitamin D3 receptor (Homo sapiens) (P11473 whole entry, looked up): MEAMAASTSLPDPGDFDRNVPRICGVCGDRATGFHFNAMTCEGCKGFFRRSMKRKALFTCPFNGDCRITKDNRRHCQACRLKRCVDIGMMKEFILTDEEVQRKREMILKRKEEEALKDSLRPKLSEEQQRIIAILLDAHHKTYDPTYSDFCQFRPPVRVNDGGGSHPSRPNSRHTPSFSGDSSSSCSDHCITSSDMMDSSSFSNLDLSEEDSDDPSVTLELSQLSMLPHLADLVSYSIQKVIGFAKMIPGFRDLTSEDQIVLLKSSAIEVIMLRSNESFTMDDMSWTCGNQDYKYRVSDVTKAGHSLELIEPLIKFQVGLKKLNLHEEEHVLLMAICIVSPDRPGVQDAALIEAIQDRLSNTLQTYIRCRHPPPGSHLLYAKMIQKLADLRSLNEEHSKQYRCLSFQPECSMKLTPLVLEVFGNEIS
In short: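 VDR-UAS-bla HEK293T cells, 2000/well, 2% charcoal-stripped FBS; compound titration 16 h at 37 C; CCF4 beta-lactamase ratio read. Normalized to 50 nM 1-alpha,25-dihydroxyvitamin D3 (100%) and DMSO; Hill fit gives EC50, efficacy.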

[8] = qHTS assay for small molecule agonists of the antioxidant response element (ARE) signaling pathway (AID 651741; active = well fitted activation curve with a large enough effect in the signal ratio; the % refers to the signal ratio; also: potency is read from the fitted curve at half-maximal effect; as to activation: % of control where 0% means no effect)
In short: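 HepG2 ARE-bla reporter cells, 2,000/well; 5 h settle at 37 C/5% CO2; compound pin transfer (23 nL, DMSO); 16 h at 37 C; LiveBLAzer B/G FRET substrate, 2 h RT; fluorescence intensity read.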

[9] = qHTS assay for small molecule activators of the nuclear factor-kappa B (NF-kB) signaling pathway (AID 651749; active = well fitted activation curve with a large enough effect in the signal ratio; the % refers to the signal ratio; also: % of control where 0% means no effect); details: NF-kB-bla ME-180 cells, beta-lactamase FRET ratio, 16 h; activation: stronger effect = higher value
In short: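 NF-kB-bla ME-180 cells, 2,000/well; 23 nL compound or DMSO pinned; 16 hr, 37C/5% CO2; beta-lactamase FRET read-out.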

[10] = qHTS assay for environmental chemicals that activate the Aryl hydrocarbon Receptor (AhR) signaling pathway (AID 651777; active = well fitted curve in the direction sought with a large enough effect; an effect the other way counts as inactive or inconclusive; also: % of control where 0% means no effect; nearly all actives have a fitted effect of over 15% in size); details: 1A2-DRE human hepatoma cells, luciferase, 24 h; activation: stronger effect = higher value
In short: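 Luminescence (One-Glo, 30 min, room temperature) reports AhR-driven luciferase in stably transfected human hepatoma cells bearing DRE and CYP1A2 promoter. Cells (1,200/well) were treated with compound for 24 hr at 37 C in qHTS format.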

[11] = biological target: Peroxisome proliferator-activated receptor alpha (Homo sapiens) (UniProt Q07869); assay: qHTS assay for small molecule agonists of the peroxisome proliferator-activated receptor alpha (PPARalpha) signaling pathway (AID 651778; active = well fitted curve in the direction sought with a large enough effect; an effect the other way counts as inactive or inconclusive; also: % of control where 0% means no effect); details: PathHunter PPARalpha complementation, chemiluminescence, 6 h; stronger effect = higher value
Chain of Peroxisome proliferator-activated receptor alpha (Homo sapiens) (Q07869 whole entry, looked up, the tested form may be a part): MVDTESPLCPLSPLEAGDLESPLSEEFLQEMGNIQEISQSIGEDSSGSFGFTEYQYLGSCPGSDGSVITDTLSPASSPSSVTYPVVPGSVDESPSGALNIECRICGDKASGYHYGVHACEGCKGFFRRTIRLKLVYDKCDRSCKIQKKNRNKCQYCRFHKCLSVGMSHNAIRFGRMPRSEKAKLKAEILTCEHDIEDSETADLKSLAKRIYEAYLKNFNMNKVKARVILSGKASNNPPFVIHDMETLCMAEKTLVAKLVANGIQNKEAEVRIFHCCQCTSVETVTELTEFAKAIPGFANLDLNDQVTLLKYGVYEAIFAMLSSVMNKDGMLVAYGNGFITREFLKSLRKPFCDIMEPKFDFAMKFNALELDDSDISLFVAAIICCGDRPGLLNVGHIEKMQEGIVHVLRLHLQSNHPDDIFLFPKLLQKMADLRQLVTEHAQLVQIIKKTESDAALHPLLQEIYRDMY
In short: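 Enzyme-fragment complementation assay in which ligand-bound PPARalpha translocates and forms an active enzyme that generates chemiluminescence. Cells were plated overnight, exposed to compound for 6 hr at 37 C, and then given detection reagent for 60 min at room temperature.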

[12] = qHTS for Inhibitors of the Functional Ribonucleoprotein Complex (vRNP) of Lassa (LASV) Arenavirus: LASV Primary Screen - GLuc reporter signal (AID 1347082; calls by dose curve; tested in HEK293 reporter line; also: % is scaled to controls: 0 for no effect and ±100 for the full control effect; nearly all actives have a fitted effect of over 60% in size)
[13] = qHTS for Inhibitors of the Functional Ribonucleoprotein Complex (vRNP) of Lassa (LASV) Arenavirus: Viability assay - alamar blue signal for LASV Primary Screen (AID 1347083; calls by dose curve; tested in HEK293 reporter line; also: % is scaled to controls: 0 for no effect and ±100 for the full control effect; nearly all actives have a fitted effect of over 80% in size)
[14] = qHTS for Inhibitors of the Functional Ribonucleoprotein Complex (vRNP) of Lymphocytic Choriomeningitis Arenaviruses (LCMV): Viability assay - alamar blue signal for LCMV Primary Screen (AID 1347085; calls by dose curve; tested in HEK293 reporter line; also: % is scaled to controls: 0 for no effect and ±100 for the full control effect; nearly all actives have a fitted effect of over 80% in size)
[15] = biological target: Nucleoprotein (Lymphocytic choriomeningitis virus (strain Armstrong)) (UniProt P09992); assay: qHTS for Inhibitors of the Functional Ribonucleoprotein Complex (vRNP) of Lymphocytic Choriomeningitis Arenaviruses (LCMV): LCMV Primary Screen - GLuc reporter signal (AID 1347086); also: % is scaled to controls: 0 for no effect and ±100 for the full control effect; nearly all actives have a fitted effect of over 70% in size
Chain of Nucleoprotein (Lymphocytic choriomeningitis virus (strain Armstrong)) (P09992 whole entry, looked up): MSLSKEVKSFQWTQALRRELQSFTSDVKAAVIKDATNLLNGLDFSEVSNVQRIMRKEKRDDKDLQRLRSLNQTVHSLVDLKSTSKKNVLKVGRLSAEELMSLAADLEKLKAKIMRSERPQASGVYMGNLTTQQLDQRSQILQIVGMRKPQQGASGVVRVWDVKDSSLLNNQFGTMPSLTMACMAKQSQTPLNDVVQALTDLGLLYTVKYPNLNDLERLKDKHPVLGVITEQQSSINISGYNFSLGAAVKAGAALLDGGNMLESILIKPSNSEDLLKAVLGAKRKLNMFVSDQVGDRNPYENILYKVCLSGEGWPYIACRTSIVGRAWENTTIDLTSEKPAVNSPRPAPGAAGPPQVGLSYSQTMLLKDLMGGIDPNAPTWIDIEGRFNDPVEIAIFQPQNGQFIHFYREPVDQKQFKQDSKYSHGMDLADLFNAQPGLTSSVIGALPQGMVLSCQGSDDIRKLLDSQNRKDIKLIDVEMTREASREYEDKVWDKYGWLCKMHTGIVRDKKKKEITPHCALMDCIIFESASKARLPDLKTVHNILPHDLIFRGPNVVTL

[16] = biological target: Bile acid receptor (Homo sapiens) (UniProt Q96RI1); assay: qHTS assay for small molecule agonists of farnesoid X receptor signaling (AID 588527); details: HEK293T FXR-UAS-bla, beta-lactamase ratio, 16 h; activation: stronger effect = higher value;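 also: 0% = vehicle basal and 100% = reference agonist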
In short: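 Agonist-mode beta-lactamase reporter in GeneBLAzer FXR-UAS-bla HEK293T cells, titration up to 92 uM, 16 h exposure at 37 C, CCF4 fluorescence. Response scaled to DMSO (0%) and 100 uM chenodeoxycholic acid (100%), then Hill-fitted for EC50 and efficacy.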

[17] = biological target: Estrogen receptor (Homo sapiens) (UniProt P03372); assay: qHTS assay for small molecule antagonists of estrogen receptor alpha signaling (AID 588513; active = well fitted curve in the direction sought with a large enough effect in the signal ratio, with a control signal flat, not every such curve was filed as active; the % refers to the signal ratio; also: % is scaled to controls: 0 for no effect and ±100 for the full control effect)
Chain of Estrogen receptor (Homo sapiens) (P03372 whole entry, looked up): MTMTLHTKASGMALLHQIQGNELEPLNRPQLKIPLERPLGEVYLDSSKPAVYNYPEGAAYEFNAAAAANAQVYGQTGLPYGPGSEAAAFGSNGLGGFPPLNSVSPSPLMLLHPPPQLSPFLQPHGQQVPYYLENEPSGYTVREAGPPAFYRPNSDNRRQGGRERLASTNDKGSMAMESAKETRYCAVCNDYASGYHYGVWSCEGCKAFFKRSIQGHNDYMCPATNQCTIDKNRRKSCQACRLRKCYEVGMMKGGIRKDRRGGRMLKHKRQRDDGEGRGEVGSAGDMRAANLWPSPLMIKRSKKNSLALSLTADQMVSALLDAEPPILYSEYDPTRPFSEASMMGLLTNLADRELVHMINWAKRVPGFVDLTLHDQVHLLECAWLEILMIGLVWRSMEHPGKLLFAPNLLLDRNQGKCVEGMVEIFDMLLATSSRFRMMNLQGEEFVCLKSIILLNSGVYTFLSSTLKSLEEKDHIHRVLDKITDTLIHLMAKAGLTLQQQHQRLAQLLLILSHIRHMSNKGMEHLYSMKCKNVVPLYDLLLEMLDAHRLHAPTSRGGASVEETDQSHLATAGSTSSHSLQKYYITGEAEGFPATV
In short: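 ER-alpha-UAS-bla GripTite HEK 293 cells in 2% charcoal/dextran-treated FBS medium; compounds titrated (1:2, duplicate), then stimulated with 0.5 nM 17-beta-estradiol for 18 h at 37C. CCF4 beta-lactamase fluorescence; Hill-fit IC50 and efficacy.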

[18] = biological target: Thyroid hormone receptor beta (Homo sapiens) (UniProt P10828); assay: qHTS assay for small molecule agonists of thyroid hormone receptor beta signaling (AID 588545);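 also: 0% = DMSO only and 100% = 10 nM T3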
Chain of Thyroid hormone receptor beta (Homo sapiens) (P10828 whole entry, looked up): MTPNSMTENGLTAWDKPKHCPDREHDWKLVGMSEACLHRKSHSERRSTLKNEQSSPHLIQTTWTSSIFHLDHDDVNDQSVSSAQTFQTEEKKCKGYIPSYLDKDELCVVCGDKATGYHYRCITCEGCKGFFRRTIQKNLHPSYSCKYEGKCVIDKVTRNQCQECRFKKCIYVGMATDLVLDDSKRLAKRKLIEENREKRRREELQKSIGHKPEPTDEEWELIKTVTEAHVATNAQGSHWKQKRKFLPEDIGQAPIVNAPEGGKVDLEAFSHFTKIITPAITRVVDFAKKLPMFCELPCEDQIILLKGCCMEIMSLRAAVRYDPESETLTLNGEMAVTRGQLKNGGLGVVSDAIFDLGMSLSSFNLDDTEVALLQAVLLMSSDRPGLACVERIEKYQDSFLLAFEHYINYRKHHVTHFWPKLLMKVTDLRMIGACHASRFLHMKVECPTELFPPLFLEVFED
In short: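 TR-UAS-bla-GripTite HEK 293 cells in medium with 2% charcoal/dextran FBS, 0.1 mM NEAA and 1 mM sodium pyruvate were treated with titrated compounds for 18 hrs at 37 C. Beta-lactamase reporter was read with CCF4 dye (ex 405, em 460/530 nm); EC50 from Hill fits.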

[19] = qHTS assay for small molecule agonists of the antioxidant response element (ARE) signaling pathway measured by Nrf2-dependant transcriptional activity (AID 720636; active = well fitted curve in the direction sought with a large enough effect in the repeat runs; an effect the other way counts as inactive or inconclusive; also: % of control where 0% means no effect)
In short: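 Nrf2-dependent transcription read as ONE-Glo luciferase signal from ARE-luc HepG2 reporter cells after 16 hr compound treatment at 37 C, 5% CO2, in assay medium with 1% dialyzed FBS.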

[20] = qHTS profiling of the MIPE4 collection as inhibitors of Plasmodium falciparum (3D7) proliferation (AID 743344; call rule not given here;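 also: scaled between DMSO vehicle wells and 0.29 µM artemisinin as full inhibition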); details: P. falciparum 3D7 in erythrocytes, SYBR Green DNA fluorescence, 72 h; at 28.5 µM (top of the series) unless noted
In short: (§1)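 Parasite DNA was quantified by SYBR Green I fluorescence (ex 485, em 535 nm) after overnight lysis in saponin/Triton buffer at room temperature. Cultures at 0.3% parasitemia and 2.5% hematocrit were first exposed to compound for 72 h at 37 C; signals were normalised to artemisinin (0.29 uM) and vehicle wells.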

[21] = qHTS profiling of the MIPE4 collection as inhibitors of Plasmodium falciparum (DD2) proliferation (AID 743345; call rule not given here); details: P. falciparum Dd2 in erythrocytes, SYBR Green DNA, 72 h; at 28.5 µM (top of the series) unless noted
In short: as §1

[22] = qHTS profiling of the MIPE4 collection as inhibitors of Plasmodium falciparum (DD2) proliferation (Rep 2) (AID 743346; call rule not given here); details: P. falciparum Dd2 in erythrocytes, SYBR Green DNA, 72 h; at 28.5 µM (top of the series) unless noted
In short: as §1

[23] = qHTS profiling of the MIPE4 collection as inhibitors of Plasmodium falciparum (HB3) proliferation (AID 743347; call rule not given here;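 also: plate controls were DMSO vehicle wells for no effect and artemisinin wells for full effect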); details: P. falciparum HB3 in erythrocytes, SYBR Green DNA, 72 h; at 28.5 µM (top of the series) unless noted
In short: as §1

c1ccc(Nc2cccc3ccccc23)cc1
inactive: Potency [2] | activation [4] 4.55% | Potency [5] | Potency [7] | activation [9] -0.293% | activation [10] 4.97% | max response [11] -0.23% | Potency [12] | Potency [13] | Potency [14] | Potency [15]
active: Potency [1] 31.6 µM | Potency [3] 31.6 µM | Potency [6] 39.8 µM and 44.7 µM | Potency [8] 42.2 µM and 24.3 µM

CC(=O)/C=C/C1C(C)=CCCC1(C)C (centres undefined)
inactive: activation [16] 2.64% | Potency [5] | Potency [12] | Potency [13] | Potency [14] | Potency [15]

C=CCCCCCCCCC=O
inactive: Potency [5] | Potency [12] | Potency [13] | Potency [14] | Potency [15]

C[C@H](CCC(=O)O)[C@H]1CC[C@H]2[C@@H]3CC[C@@H]4C[C@H](O)CC[C@]4(C)[C@H]3CC[C@]12C
inactive: Potency [17] | Potency [18] | Potency [19] | Potency [12] | Potency [13] | Potency [14] | Potency [15]
active: Potency [8] 26.6 µM and 19.3 µM

NCCO/C=C/[C@H](N)C(=O)O
inactive: Potency [5] | Potency [12] | Potency [13] | Potency [14] | Potency [15]

C=CCOC(=O)c1ccccc1C(=O)OCC=C
inactive: Potency [2] | Potency [8] | Potency [12] | Potency [13] | Potency [14] | Potency [15]
active: Potency [1] 5.01 µM

C[C@H](CCC(=O)O)[C@H]1CC[C@H]2[C@@H]3[C@H](O)C[C@@H]4C[C@H](O)CC[C@]4(C)[C@@H]3CC[C@]12C
92.9%: parasite growth remaining, % of DMSO control (lower = more inhibition) [21]
67.3%: parasite growth, % of control (lower = inhibition) [22]
81.3%: growth, % of control [23]
inactive: Potency [12] | Potency [13] | Potency [14] | Potency [15]
59.3%: parasite growth, % of DMSO control [20]

COC(=O)c1ccc(C)cc1
inactive: Potency [5] | Potency [12] | Potency [13] | Potency [14] | Potency [15]

OCCO
inactive: Potency [5] | Potency [12] | Potency [13] | Potency [14] | Potency [15]

O=C(O)c1cc(O)c2ccccc2c1O
inactive: Potency [5] | Potency [12] | Potency [13] | Potency [14] | Potency [15]

CCCC/C=C\CCCCCCCCCC=O
inactive: Potency [5] | Potency [12] | Potency [13] | Potency [14] | Potency [15]

CON=C(C(=O)N[C@@H]1C(=O)N2C(C(=O)O)=C(Cn3ccc(=N)n3CCO)CS[C@H]12)c1csc(N)n1
92%: parasite growth, % of control (lower = inhibition) [22]
60.9%: parasite growth, % of DMSO control [20]
93.5%: parasite growth remaining, % of DMSO control (lower = more inhibition) [21]
99.1%: growth, % of control [23]
inactive: Potency [12] | Potency [13] | Potency [14] | Potency [15]

CCC(=O)OCCc1ccccc1
inactive: Potency [5] | Potency [12] | Potency [13] | Potency [14] | Potency [15]

CNC1[C@H](O)C(O[C@@H]2C(O)C(O[C@H]3O[C@H]([C@@H](C)NC)CC[C@H]3N)[C@@H](N)C[C@H]2N)OC[C@]1(C)O (some centres undefined)
111%: parasite growth, % of control (lower = inhibition) [22]
93.1%: parasite growth, % of DMSO control [20]
103%: parasite growth remaining, % of DMSO control (lower = more inhibition) [21]
inactive: Potency [12] | Potency [13] | Potency [14] | Potency [15]
